# Compound activity as filed in PubChem BioAssay.
# Only some compounds are listed: those with a hit (about 7.2% of all), similar ones and a draw of the others.
# ALR H2O2 inh: human ALR oxidase inhibition via reduced H2O2; P55789; purified ALR, DTT oxidation, H2O2 HRP-luminol luminescence; inhibition, % (test concentration not listed); 290,000 compounds, 3.8% hits; AID 485317;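 active = mean replicate inhibition above about 79%, with every replicate also reaching it, limit read from the data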
# VLA-4 inh: inhibition in a human VLA-4 binding assay; P13612; VLA-4 expressing cells, ligand binding flow cytometry; inhibition, % (about 7 µM as worked out from the volumes in the protocol); 330,000 compounds, 0.2% hits; AID 2557; in the data active = inhibition above about 50%
# Target sequence (P13612 whole entry, looked up): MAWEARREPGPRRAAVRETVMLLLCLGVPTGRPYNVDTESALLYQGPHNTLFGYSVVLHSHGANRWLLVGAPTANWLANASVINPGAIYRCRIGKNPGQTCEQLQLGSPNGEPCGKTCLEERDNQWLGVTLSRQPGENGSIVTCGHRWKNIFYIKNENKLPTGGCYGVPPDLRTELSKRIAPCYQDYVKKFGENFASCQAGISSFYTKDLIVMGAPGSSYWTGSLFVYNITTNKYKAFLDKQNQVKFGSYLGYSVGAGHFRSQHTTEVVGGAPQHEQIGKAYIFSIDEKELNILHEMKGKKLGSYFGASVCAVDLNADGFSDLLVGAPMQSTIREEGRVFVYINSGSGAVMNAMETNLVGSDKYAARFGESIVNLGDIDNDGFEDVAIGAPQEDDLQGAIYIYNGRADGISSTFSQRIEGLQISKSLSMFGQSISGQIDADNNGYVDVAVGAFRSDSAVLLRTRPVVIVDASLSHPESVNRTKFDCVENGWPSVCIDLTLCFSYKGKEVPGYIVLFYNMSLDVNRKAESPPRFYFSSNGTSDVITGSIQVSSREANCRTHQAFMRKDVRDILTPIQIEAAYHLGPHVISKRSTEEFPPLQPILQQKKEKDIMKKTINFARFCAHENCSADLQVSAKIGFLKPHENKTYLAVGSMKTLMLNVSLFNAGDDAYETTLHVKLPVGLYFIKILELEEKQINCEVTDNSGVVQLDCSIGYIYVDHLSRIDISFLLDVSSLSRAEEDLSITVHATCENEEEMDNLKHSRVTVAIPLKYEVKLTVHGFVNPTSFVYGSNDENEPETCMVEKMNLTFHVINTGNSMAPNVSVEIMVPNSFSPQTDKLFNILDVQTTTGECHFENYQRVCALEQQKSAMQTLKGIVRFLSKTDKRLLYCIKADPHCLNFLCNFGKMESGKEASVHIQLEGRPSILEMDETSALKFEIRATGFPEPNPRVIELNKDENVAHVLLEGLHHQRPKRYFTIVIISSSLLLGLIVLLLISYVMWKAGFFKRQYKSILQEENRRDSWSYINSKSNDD
# A1 inh: inhibitors of the anti-apoptotic protein A1, read as caspase activation; caspase activation, % (no concentration beside the values); 330,000 compounds, 0.066% hits; MEF A1-2A-BIM cells, Caspase-Glo 3/7 luminescence, 3 h; percent of clofoctol response, vehicle zero; AID 2462;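 active = over half of replicate activation scores above 10%, or exactly half above 10 with the replicate mean above 10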
# Mot1-301 SUMO: SUMOylation pathway inhibition by Mot1-301 growth rescue; AID 2716; S. cerevisiae Mot1-301 growth rescue, ATP luminescence, 38.5C; percent above DMSO median, 100 means doubled; growth rescue, % at 18.8 µM; 320,000 compounds, 1% hits;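 active = every valid replicate shows activation above 250% relative to neutral control wells; inactive = the rest, any valid replicate at or below 250%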
# Efflux pump inh: antifungal efflux pump inhibition, Nile Red retention; S. cerevisiae Candida pump triplex; inhibition, % at 10 µM; 330,000 compounds, 0.44% hits;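 active = plate passing quality check with inhibition over a set limit, or well fluorescence over plate mean plus 4 SD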;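 also: Nile Red retained in pooled yeast measured as flow cytometry median fluorescence; higher means more Nile Red kept so more efflux inhibition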
# AHR activator: human AHR activation; P35869; AHR-responsive luciferase reporter cells, luminescence; activation, % at 5 µM; 320,000 compounds, 2.5% hits; in the data active = activation above about 47%
# Cmpd fluor yeast: flagged as fluorescent in efflux inhibitor counter-screen; shares compounds with Efflux pump inh; S. cerevisiae AD/pABC3, compound fluorescence, flow cytometry; fluorescence ratio to DMSO, % at 10 µM; 1,700 compounds, 4% hits;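 active = fluorescence ratio to DMSO above its plate's cutoff, the plate mean ratio plus 5 SD, cut at about 210% in these data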;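 also: unstained yeast with no Nile Red so the signal is compound autofluorescence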
# CaMdr1 efflux inh: blocks the Candida albicans Mdr1 efflux pump in yeast; shares compounds with Efflux pump inh; S. cerevisiae AD/CaMDR1, Nile Red efflux, flow cytometry; inhibition, % at 10 µM; 1,700 compounds, 1% hits; AID 588518; in the data active = inhibition above about 26%;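 also: higher means more Nile Red retained so more efflux inhibition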
# Cdr2 pump inh: Candida Cdr2 efflux pump inhibition; shares compounds with Efflux pump inh; Nile Red retention ratio vs DMSO, % at 10 µM; S. cerevisiae AD/CaCDR2, Nile Red retention, flow cytometry; AID 588520; 1,700 compounds, 4% hits; in the data active = Nile Red retention ratio vs DMSO above about 190%;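 also: higher ratio means more blocking of Cdr2 efflux of the dye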
# Cdr1 pump inh: blocks the Candida albicans Cdr1 efflux pump in yeast; shares compounds with Efflux pump inh; S. cerevisiae AD/CaCDR1, Nile Red efflux, flow cytometry; inhibition, % at 10 µM; 1,700 compounds, 1% hits; AID 588522;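 active = inhibition above the screen-wide mean plus twice its standard deviation, cut at about 32% in these data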
# Hits are given with their value; . = inactive; / = no result given; + = active, no number.
SMILES,ALR H2O2 inh,VLA-4 inh,A1 inh,Mot1-301 SUMO,Efflux pump inh,AHR activator,Cmpd fluor yeast,CaMdr1 efflux inh,Cdr2 pump inh,Cdr1 pump inh
CCc1nnc(NC(=O)c2ccc3nc(CC)c(CC)nc3c2)s1,.,.,.,.,.,.,/,/,/,/
Cc1cc(Cl)ccc1NC(=O)CSc1nnc(Cc2cccs2)n1Cc1ccco1,.,.,.,.,.,.,.,.,.,.
c1ccc(CN2CCC(N3CCC(N4CCCCCC4)CC3)CC2)cc1,.,.,.,.,.,.,/,/,/,/
O=C(CNC(=O)c1cn2ccccc2n1)Nc1ccc(F)c(F)c1,.,.,.,.,.,.,/,/,/,/
CCN(CC)c1ccc(/C=C/c2cccc[n+]2C)c(OC)c1,98.7,/,.,.,20.6,.,+,.,.,.
CC(/C=C1\NC(=S)NC1=O)=C\c1ccccc1,.,.,.,.,.,.,/,/,/,/
CCN(C[C@H]1N[C@@](Cc2ccccc2)(C(=O)OC)[C@H]2C(=O)N(C)C(=O)[C@@H]12)C(=O)Nc1ccc(C)cc1,/,.,/,/,.,.,/,/,/,/
CCCSc1nnc(NC(=O)Nc2ccccc2)s1,.,.,.,.,15.2,.,.,.,.,.
N#C/C(=C\c1ccco1)C(=O)Nc1cccc2ncccc12,.,.,.,.,.,.,.,.,.,.
CCOc1ccccc1-c1nc(C(N)=O)c2[nH]c(=O)n(-c3ccccc3)c2n1,.,.,.,.,.,.,.,.,.,.
Cn1cc(Br)c(C(=O)Nc2sc3c(c2C#N)CCC3)n1,/,.,.,.,.,.,.,.,.,.
O=C(CSc1ccc(Cl)cc1)Nc1ccc(N2CCN(C(=O)c3ccco3)CC2)cc1,.,.,.,/,.,.,/,/,/,/
Cc1sc(N)nc1-c1ccc2c(c1)OCCO2,.,.,.,.,.,.,/,/,/,/
CCN(CC)N=Nc1ccc(S(=O)(=O)Nc2nc(C)cc(C)n2)cc1,.,.,.,.,.,.,/,/,/,/
COc1ccc(C(=O)CSc2nnc(CNc3ccc(C)cc3C)n2Cc2ccco2)cc1,/,.,.,.,1.1,.,.,.,.,.
O=C(COc1ccccc1)Nc1nnc(COc2ccccc2)s1,.,.,.,.,.,/,.,.,.,.
N/C(=N\OC(=O)Cc1cccc2ccccc12)c1ccccn1,.,.,.,.,1.2,.,.,.,.,.
CC(C)NC(=O)Nc1cccc2c1O[C@H](CN(C)S(=O)(=O)c1ccc(F)cc1)[C@@H](C)CN([C@H](C)CO)C2=O,/,.,/,/,.,.,.,.,.,.
O=C(CSc1cccc[n+]1[O-])Nc1ccccc1Oc1ccccc1,.,.,.,.,1.0,.,.,.,.,.
COC/C=C/C1=CC2=CC(=O)C(C)(OC(=O)c3cnc4ccccc4n3)C(=O)C2=CN1Cc1ccc(OC)cc1 (centres undefined),/,.,.,.,0.6,.,.,.,.,.
CCc1cc(=O)oc2cc(OC(C)C(=O)NCC3CCC(C(=O)O)CC3)c(Cl)cc12 (centres undefined),/,.,.,.,.,.,/,/,/,/
CCOc1ccccc1/C=C/c1onc(C)c1S(=O)(=O)N1CCC(C(=O)N(CC)CC)CC1,.,.,.,.,0.2,.,.,.,.,.
CCOc1ccc(OCC)c(NS(=O)(=O)c2ccc3c(c2)CCN3C(=O)C2CCC2)c1,.,.,.,.,.,.,.,.,.,.
CCOc1ccccc1OCC(=O)Nc1nnc(COC)s1,.,.,.,.,.,.,.,.,.,.
CC(C)CCNC(=O)c1sc2ccc(S(=O)(=O)N3CCCCC3)cc2c1N,.,.,.,.,.,.,/,/,/,/
SMILES,ALR H2O2 inh,VLA-4 inh,A1 inh,Mot1-301 SUMO,Efflux pump inh,AHR activator,Cmpd fluor yeast,CaMdr1 efflux inh,Cdr2 pump inh,Cdr1 pump inh
Cn1ccc(C(=O)Nc2sc3c(c2C#N)CCC3)n1,.,.,.,.,.,.,.,.,.,.
COc1ccc2c(c1)c(/C=C/c1cc[n+](C)cc1)cn2C,/,.,.,.,15.9,.,+,.,.,.
CN1CCN(C(=O)CSc2ccc(C(F)(F)F)cc2[N+](=O)[O-])CC1,.,.,.,.,13.8,.,.,.,.,.
CN(C)c1ccc(/C=N/NC(=O)c2nnn(-c3nonc3N)c2COc2ccc(F)cc2)cc1,.,.,.,.,.,.,.,.,.,.
CCc1noc(C)c1C(=O)Nc1nnc(C(CC)CC)s1,.,.,.,.,.,.,/,/,/,/
COc1cc(NC(=O)c2cc3ccccc3o2)c(OC)cc1Br,.,.,.,.,.,.,/,/,/,/
Cc1c(N)cccc1[N+](=O)[O-],.,.,.,.,.,.,/,/,/,/
COc1cccc(-n2nnnc2SCC(=O)Nc2cccc(NC(C)=O)c2)c1,.,.,.,.,.,.,/,/,/,/
COCCNC(=O)c1ccc(CS(=O)(=O)c2ccccc2OC)o1,.,.,.,.,.,.,/,/,/,/
Cc1ccc(CN(Cc2cccnc2)C(=O)CN2C(=O)COc3ccccc32)o1,.,.,.,.,5.9,.,.,.,.,.
CCSc1cnc(-c2ccccc2)n1CC,.,.,.,.,0.5,.,.,.,.,.
O=C(COc1cccc2ccccc12)NNC(=O)c1cccs1,.,.,.,.,.,.,/,/,/,/
CCSc1nnc(NC(=O)CSc2nnc(CNC(=O)c3ccc(OC)cc3)o2)s1,/,.,.,.,.,.,/,/,/,/
CCc1ccc2[nH]c(O)c(N=Nc3nc(-c4ccccc4)cs3)c2c1,.,.,.,.,0.9,62.7,.,.,.,.
Cc1ccccc1S(=O)(=O)Nc1ncnc2scc(-c3ccccc3)c12,.,.,.,.,11,.,.,.,.,.
N#CCCn1cc(/C=N/O)c(-c2ccc(Cl)cc2)n1,.,.,.,.,6.7,.,.,.,.,.
CCc1ccc(/C=C2/Sc3ccccc3N(CC(=O)NCC3CCCO3)C2=O)cc1 (centres undefined),.,.,.,.,.,.,/,/,/,/
Cc1ccc2[nH]cc(/C=C/c3cc[n+](C)cc3)c2c1,98.3,.,.,.,9.3,/,907.9,.,.,.
CCCCn1c(N)c(N(CC(C)C)C(=O)CN2C(=O)NC3(CC(C)CC(C)(C)C3)C2=O)c(=O)[nH]c1=O (centres undefined),.,.,.,.,0.9,.,.,.,.,.
O=C(Nc1ccnn1C1CCN(C(=O)Cc2ccccc2F)CC1)C1CC1,.,.,.,.,.,.,/,/,/,/
COc1cc2c(cc1OC)C(COc1ccccc1OC)N(C(C)=O)CC2 (centres undefined),/,.,.,.,.,.,/,/,/,/
CCOC(=O)C1=C(O)/C(=C\c2ccc(OC)c(OC)c2)N=C1C,/,.,.,.,.,.,/,/,/,/
c1ccc(CN(Cc2ccco2)C(c2ccncc2)c2nnnn2C2CCCC2)cc1 (centres undefined),.,.,.,.,0.6,.,.,.,.,.
Cc1ccc(NC(=S)N(Cc2cccs2)Cc2cc3cccc(C)c3[nH]c2=O)cc1,.,.,.,.,8.9,.,.,.,.,.
